A short description of assay [1]: Nuclear factor erythroid 2-related factor 2/antioxidant responsive element (Nrf2/ARE) small molecule agonists: qHTS cell viability counter screen in human keratinocytes (AID 1919968; active = well fitted curve in the direction sought with a large enough effect in the repeat runs; an effect the other way counts as inactive or inconclusive; note: nearly all actives have a fitted effect of over 55% in size). Summed up: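 Stably transfected HaCaT (KeratinoSens), 1,500/well. Test agents in DMSO were applied for 23 h, 37 C/5% CO2. CellTiter-Fluor was incubated 1 h before the fluorescence read.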

The target of assay [2] is KiSS-1 receptor (Homo sapiens) (UniProt Q969F8). Nature of the assay: Human kisspeptin (KISS1R) small molecule agonists, calcium flux assay in KISS1R-HEK293 cells (AID 1920064; active = well fitted curve in the direction sought with a large enough effect in the repeat runs; an effect the other way counts as inactive or inconclusive). Summed up:
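After overnight (18 h) culture at 37 C/5% CO2, human KISS1R-HEK293 cells received calcium dye for 1 h, then test compound; emission at 540 nm (excitation 480 nm) was tracked for 3 min.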

Assay [3] can be described thus: G protein-coupled receptor (GPCR) small molecule agonists, calcium flux assay: HEK293 wild type cell line counter screen (AID 1920065). The method, boiled down: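 Following 18 h incubation at 37 C/5% CO2, plates got calcium dye for 1 h; compounds, ATP or DMSO were then pinned in and fluorescence followed kinetically (480/540 nm).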
Assay [4] in a line: p53 small molecule agonists, cell-based qHTS assay with human liver microsomes (AID 1963577).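 Note: p53 response element beta-lactamase reporter cells with liver microsomes plus NADPH.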 Summed up: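 With metabolic activation: human liver microsomes (0.5 mg/mL final) plus NADPH (0.5 mg/mL final) added alongside compounds to p53RE-bla cells; 16 h 37 C exposure; beta-lactamase read by LiveBLAzer fluorescence.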
The nature of assay [5]: p53 small molecule agonists, cell-based qHTS assay with rat liver microsomes (AID 1963578). The method, boiled down:
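Metabolic activation by rat liver microsomes and NADPH, each 0.5 mg/mL final, added right after compounds to p53RE-bla reporter cells (4,000/well, plated 5 h earlier). 16 h at 37 C, then LiveBLAzer substrate for 2 h at room temperature in the dark; fluorescence read-out.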

A short description of assay [6]: p53 small molecule agonists, cell-based qHTS assay with human liver microsomes: qHTS cell viability counter screen (AID 1963579). Note: nearly all actives have a fitted effect of over 45% in size. Summed up: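 Metabolic activation used human liver microsomes and NADPH, both 0.5 mg/mL final, over 16 hours at 37 C on p53RE-bla cells (4,000/well). Cytotoxicity measured by CellTiter-Glo luminescence, 30 min at room temperature.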
Assay [7] is described as follows: p53 small molecule agonists, cell-based qHTS assay with rat liver microsomes: qHTS cell viability counter screen (AID 1963580). Note: nearly all actives have a fitted effect of over 45% in size. The method, boiled down:
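Counter screen for cytotoxicity under metabolic activation: rat liver microsomes and NADPH, 0.5 mg/mL final each, added with compounds to p53RE-bla HCT-116 cells; 16 h at 37 C, then ATP luminescence read.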

Assay [8] is described as follows: p53 small molecule agonists, cell-based qHTS assay: qHTS cell viability counter screen (AID 1963581). Note: nearly all actives have a fitted effect of over 45% in size. The method, boiled down:
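qHTS counter screen: 16 h compound exposure at 37 C of p53RE-bla HCT-116 cells (4,000 per well, seeded 5 h prior), cell viability by ATP luminescence.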

Assay [9] concerns the target 5-hydroxytryptamine receptor 2A (Homo sapiens) (UniProt P28223). Put plainly: 5-hydroxytryptamine receptor 2A (HTR2A) small molecule antagonists, cell-based qHTS assay (AID 1963586). Note: nearly all actives have a fitted effect of over 45% in size. The method, boiled down:
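CHO cells stably expressing human HTR2A were plated for 18 h at 37 C, then loaded with calcium dye for 1 h. Compounds were preincubated 5 min at room temperature before DOI (4 nM solution) was added. Kinetic fluorescence was read for 3 min.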

For assay [10], the target named is Muscarinic acetylcholine receptor M1 (Homo sapiens) (UniProt P11229). Put plainly: Cholinergic receptor muscarinic 1 (CHRM1) small molecule antagonists, cell-based qHTS assay (AID 1963588). Note: nearly all actives have a fitted effect of over 40% in size. The method, boiled down: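 Compounds were tested at 15 concentrations in three independent runs. Dye-loaded CHRM1-CHO cells were exposed 5 min at room temperature before stimulation by acetylcholine added at 50nM. Intracellular calcium was read kinetically on FDSS for 3 min.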

Assay [11] shares this target. Nature of the assay: Cholinergic receptor muscarinic 1 (CHRM1) small molecule agonists, cell-based qHTS assay (AID 1963589). Note: nearly all actives have a fitted effect of over 35% in size. Summed up: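 Kinetic fluorescence (1 s intervals) of calcium-sensitive dye in human M1 CHO cells after compound addition; cells pre-incubated 18 h at 37 C/5% CO2 and dye-loaded 1 h.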
A short description of assay [12]: cAMP Responsive Elements (CRE) small molecule agonists, cell-based qHTS assay (AID 1963590). Summed up: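 Test agents in DMSO were incubated 3 h at 37 C/5% CO2 with CRE-bla HEK 293T cells seeded 18 h earlier; LiveBLAzer B/G FRET substrate was added and read after 2 h at room temperature.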
Assay [13] in a line: cAMP Responsive Elements (CRE) small molecule antagonists, cell-based qHTS assay (AID 1963591; active = well fitted inhibition curve with a large enough effect in the signal ratio in the repeat runs, not every such curve was filed as active; the % refers to the signal ratio). Summed up:
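Reporter line CRE-bla HEK 293T in dialyzed-FBS DMEM; cells preincubated 18 h, treated 3 h with compound plus NKH477 (0.25 uM final); LiveBLAzer FRET, 2 h RT.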

The target of assay [14] is Beta-2 adrenergic receptor (Homo sapiens) (UniProt P07550). Nature of the assay: Adrenergic beta2 receptor (ADRB2) small molecule antagonists, cell-based qHTS assay (AID 1963592). Note: series mostly up to about 92 µM; nearly all actives have a fitted effect of over 50% in size. Summed up: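 Assay format: CHO-ADRB2 cells, 18-20hr seeding at 37C/5% CO2, then compound plus 1nM isoproterenol agonist mix for 0.5hr RT. Homogeneous time-resolved fluorescence cAMP detection after 1hr, expressed as 665/615 nm ratio.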

Assay [15] has the same target. Nature of the assay: Adrenergic beta2 receptor (ADRB2) small molecule agonists, cell-based qHTS assay (AID 1963593).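 Note: CHO cells stably overexpressing human ADRB2.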 The method, boiled down:
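CHO cells stably over-expressing ADRB2 were plated overnight at 37C, then dosed with compounds plus a stimulation mix containing 100uM IBMX and 25uM Ro-20-1724 for 0.5hr at room temperature. cAMP was measured by HTRF competition, 1hr.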

Assay [16] deals with D(2) dopamine receptor (Homo sapiens) (UniProt P14416). Nature of the assay: Dopamine D2 receptor (DRD2) small molecule agonists, cell-based qHTS assay (AID 1963594). Note: nearly all actives have a fitted effect of over 35% in size. The method, boiled down: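 HEK293 cells stably expressing DRD2 were cultured 24 h at 37 C, then given Ro20-1724 (0.1 mM final) and compounds for 10 min at room temperature. NKH477 (200nM) was then added for 30 min. cAMP was read by HTRF.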

For assay [17] the target is unchanged. Nature of the assay: Dopamine D2 receptor (DRD2) small molecule antagonists, cell-based qHTS assay (AID 1963595; active = well fitted inhibition curve with a large enough effect in the signal ratio in the repeat runs, with a control signal flat; the % refers to the signal ratio; note: potency is the fitted concentration of half-maximal effect). Summed up: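 Antagonist mode in DRD2-HEK293 cells: after compound addition with 0.1 mM Ro20-1724, cells received quinpirole (12 nM) and NKH477 (200 nM) for 30 min at room temperature; HTRF cAMP read after 1 h detection.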
Assay [18] in a line: p53 small molecule agonists, cell-based qHTS assay (AID 1963582; active = well fitted activation curve with a large enough effect in the signal ratio in the repeat runs, not every such curve was filed as active; the % refers to the signal ratio). The method, boiled down: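 Measured: fluorescence from cleaved LiveBLAzer substrate. System: p53RE-bla cells, 16 h compound treatment at 37 C, 2 h substrate step at room temperature.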
For assay [19], the target named is Gonadotropin-releasing hormone receptor (Homo sapiens) (UniProt P30968). Nature of the assay: Human gonadotropin-releasing hormone receptor (GnRHR) small molecule agonists, calcium flux assay in GnRHR-HEK293 cells (AID 1920063). Note: nearly all actives have a fitted effect of over 35% in size. Summed up: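 Stable human GnRHR HEK293 line. 18 h plating, then calcium dye for 1 h at 37 C. Agonist-mode compound addition from DMSO stocks; fluorescence monitored 3 min.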

The target in assay [20] is 5-hydroxytryptamine receptor 2A (Homo sapiens) (UniProt P28223). Nature of the assay: 5-hydroxytryptamine receptor 2A (HTR2A) small molecule agonists, cell-based qHTS assay (AID 1963587). Note: nearly all actives have a fitted effect of over 30% in size. The method, boiled down: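 HTR2A-CHO cells, plated 18 h at 37 C/5% CO2, dye-loaded 1 h at 37 C; compounds in DMSO added by pin tool (agonist mode). Intracellular calcium flux read as kinetic fluorescence on FDSS over 2 min at 1 s intervals.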

In PubChem BioAssay (Tox21) one finds Potency data, which are given here for nine molecules.

Inconclusive results are not listed. Where a structure was tested more than once in an assay, its records may differ in their call. The source made the active and inactive calls. Unless noted, calls come from the whole dose curve.

Chain of Muscarinic acetylcholine receptor M1 (Homo sapiens) (P11229 whole entry, looked up): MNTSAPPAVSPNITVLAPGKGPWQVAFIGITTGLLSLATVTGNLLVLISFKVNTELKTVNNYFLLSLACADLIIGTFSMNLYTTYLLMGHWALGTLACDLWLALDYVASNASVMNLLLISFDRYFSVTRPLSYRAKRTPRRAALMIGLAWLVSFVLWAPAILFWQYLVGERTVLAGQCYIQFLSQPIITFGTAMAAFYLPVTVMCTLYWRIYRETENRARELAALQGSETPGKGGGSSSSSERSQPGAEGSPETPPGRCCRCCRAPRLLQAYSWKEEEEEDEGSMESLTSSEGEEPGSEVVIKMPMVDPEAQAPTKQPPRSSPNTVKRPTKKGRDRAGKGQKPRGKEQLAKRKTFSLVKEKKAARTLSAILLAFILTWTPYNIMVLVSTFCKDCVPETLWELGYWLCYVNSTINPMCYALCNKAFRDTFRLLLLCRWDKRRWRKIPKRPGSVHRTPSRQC
Chain of KiSS-1 receptor (Homo sapiens) (Q969F8 whole entry, looked up): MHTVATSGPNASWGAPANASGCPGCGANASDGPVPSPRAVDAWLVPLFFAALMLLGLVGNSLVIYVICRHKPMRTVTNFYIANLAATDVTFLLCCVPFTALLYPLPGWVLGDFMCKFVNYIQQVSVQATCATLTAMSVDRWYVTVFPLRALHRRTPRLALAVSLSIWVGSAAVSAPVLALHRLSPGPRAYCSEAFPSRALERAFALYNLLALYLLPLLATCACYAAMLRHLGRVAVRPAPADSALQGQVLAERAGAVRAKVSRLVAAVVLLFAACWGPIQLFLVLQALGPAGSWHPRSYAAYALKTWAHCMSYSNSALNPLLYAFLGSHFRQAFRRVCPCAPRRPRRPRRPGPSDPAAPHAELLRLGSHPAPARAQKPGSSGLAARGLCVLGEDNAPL
Chain of Beta-2 adrenergic receptor (Homo sapiens) (P07550 whole entry, looked up): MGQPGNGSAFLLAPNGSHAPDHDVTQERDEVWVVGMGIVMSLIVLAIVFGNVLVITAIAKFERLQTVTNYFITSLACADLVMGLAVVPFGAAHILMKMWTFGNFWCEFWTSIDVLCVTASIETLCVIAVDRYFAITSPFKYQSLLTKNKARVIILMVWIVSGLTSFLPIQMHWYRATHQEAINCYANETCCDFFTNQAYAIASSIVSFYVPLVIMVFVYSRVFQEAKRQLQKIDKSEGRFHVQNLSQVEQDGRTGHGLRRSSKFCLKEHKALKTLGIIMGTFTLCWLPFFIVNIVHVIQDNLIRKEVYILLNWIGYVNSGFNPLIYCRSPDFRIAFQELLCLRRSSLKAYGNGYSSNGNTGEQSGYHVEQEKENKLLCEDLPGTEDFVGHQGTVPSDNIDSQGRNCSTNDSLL
Chain of Gonadotropin-releasing hormone receptor (Homo sapiens) (P30968 whole entry, looked up): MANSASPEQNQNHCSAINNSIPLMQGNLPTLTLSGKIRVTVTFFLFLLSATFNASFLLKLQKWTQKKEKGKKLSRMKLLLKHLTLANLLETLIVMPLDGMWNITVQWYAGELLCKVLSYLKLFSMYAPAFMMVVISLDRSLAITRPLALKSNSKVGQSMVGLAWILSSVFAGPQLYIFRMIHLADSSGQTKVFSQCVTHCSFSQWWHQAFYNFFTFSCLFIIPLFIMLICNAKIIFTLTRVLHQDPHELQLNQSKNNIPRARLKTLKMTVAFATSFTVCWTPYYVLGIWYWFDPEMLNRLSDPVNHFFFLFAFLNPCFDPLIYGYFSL
Chain of 5-hydroxytryptamine receptor 2A (Homo sapiens) (P28223 whole entry, looked up): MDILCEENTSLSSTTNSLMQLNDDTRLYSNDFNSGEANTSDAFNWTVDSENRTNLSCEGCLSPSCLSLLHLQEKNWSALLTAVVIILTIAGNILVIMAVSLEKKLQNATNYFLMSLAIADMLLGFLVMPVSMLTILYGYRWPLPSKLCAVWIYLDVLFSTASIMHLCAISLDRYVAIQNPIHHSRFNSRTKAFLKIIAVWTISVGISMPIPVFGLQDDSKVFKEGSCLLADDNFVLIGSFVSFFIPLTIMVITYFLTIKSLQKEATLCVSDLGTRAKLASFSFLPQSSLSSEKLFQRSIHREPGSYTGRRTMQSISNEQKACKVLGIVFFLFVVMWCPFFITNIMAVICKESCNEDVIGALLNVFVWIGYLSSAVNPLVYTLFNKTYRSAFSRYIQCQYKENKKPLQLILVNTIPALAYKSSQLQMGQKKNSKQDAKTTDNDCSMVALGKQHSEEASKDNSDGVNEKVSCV
Chain of D(2) dopamine receptor (Homo sapiens) (P14416 whole entry, looked up): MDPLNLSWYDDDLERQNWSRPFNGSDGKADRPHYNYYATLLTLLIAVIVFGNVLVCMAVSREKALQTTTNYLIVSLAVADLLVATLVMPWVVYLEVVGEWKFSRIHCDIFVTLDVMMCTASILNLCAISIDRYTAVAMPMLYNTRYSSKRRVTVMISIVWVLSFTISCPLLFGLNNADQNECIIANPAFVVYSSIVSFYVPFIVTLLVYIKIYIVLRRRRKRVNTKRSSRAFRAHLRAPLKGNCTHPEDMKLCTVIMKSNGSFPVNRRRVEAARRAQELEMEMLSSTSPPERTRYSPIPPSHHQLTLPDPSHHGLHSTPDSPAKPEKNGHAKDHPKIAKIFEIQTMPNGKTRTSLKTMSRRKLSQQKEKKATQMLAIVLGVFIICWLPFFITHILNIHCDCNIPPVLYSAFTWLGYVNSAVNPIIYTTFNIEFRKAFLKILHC

`CC(C)(C)[C@@H](O)[C@@H](Cc1ccc(Cl)cc1)n1cncn1`: the Potency result in assay [1], in assay [2], in assay [3], in [4], in [5] and in [6] was “inactive” throughout. Also, the Potency result in assay [7], in [8], in assay [9], in assay [10], in assay [11] and in assay [12] was “inactive” throughout. The Potency entry in assay [13], in [14], in assay [15], in assay [16] and in assay [17] was “inactive” each time.
As to `CNC[C@H](O)c1ccc(O)c(O)c1`, the Potency entry in assay [1], in assay [2], in [3], in [4], in assay [5] and in [6] was “inactive” throughout. Moreover, the Potency entry in assay [7], in assay [8], in [18], in [13] and in assay [16] was “inactive” throughout. Also, the Potency in assay [17] was 13 µM (active).
With `CC(C)NCC(O)c1ccc(O)c(O)c1` (stereo not given), the Potency entry in assay [1], in assay [2], in [3], in assay [6], in [7] and in [8] was “inactive” in each case. For the same molecule, the Potency entry in assay [13] was “inactive”.
`CCCCCCCCCC`: the Potency entry in [1], in assay [19], in assay [2], in assay [3], in assay [4] and in [5] was “inactive” each time. In addition, the Potency result in [6], in assay [7], in assay [8], in assay [18], in [9] and in assay [20] was “inactive” throughout. For the same molecule, the Potency entry in [10], in assay [11], in assay [12], in assay [13], in assay [14] and in [15] was “inactive” in each case. In addition, the Potency entry in [16] and in [17] was “inactive” in each case.
In the case of `CCCc1cc(=O)[nH]c(=S)[nH]1`, the Potency entry in assay [1], in assay [2], in assay [4], in [5], in assay [6] and in [7] was “inactive” throughout. Also, the Potency entry in assay [8], in assay [18], in assay [12], in assay [13], in [14] and in [15] was “inactive” each time. Further, the Potency entry in assay [16] and in assay [17] was “inactive” in each case.
As for `CCC(C)(C)C(=O)O[C@H]1C[C@@H](C)C=C2C=C[C@H](C)[C@H](CC[C@@H]3C[C@@H](O)CC(=O)O3)[C@H]21`, the Potency entry in [1], in assay [3], in assay [5], in assay [6], in assay [7] and in [8] was “inactive” throughout. In addition, the Potency entry in assay [18], in [12] and in assay [16] was “inactive” throughout. The Potency in assay [17] is 19.3 µM (active) and inactive.
For `COC(=O)c1ccc(C=O)cc1`, the Potency entry in assay [1], in assay [2], in [3], in [4], in [5] and in [6] was “inactive” each time. The Potency result in assay [7], in assay [8], in assay [9], in assay [20], in [10] and in assay [11] was “inactive” throughout. In addition, the Potency entry in assay [12], in assay [14] and in [15] was “inactive” throughout.
Take `Cc1cc(C)nc(NS(=O)(=O)c2ccc(N)cc2)n1`: the Potency entry in assay [1], in assay [2], in assay [3], in assay [4], in assay [5] and in assay [6] was “inactive” throughout. For the same molecule, the Potency entry in [7], in assay [8], in assay [18], in [12], in assay [13] and in assay [14] was “inactive” each time. For the same molecule, the Potency entry in assay [15], in assay [16] and in assay [17] was “inactive” in each case.
As for `COc1ccc(O)cc1`, the Potency entry in assay [1], in [19], in assay [2], in assay [3], in [4] and in [5] was “inactive” in each case. The Potency result in assay [6], in assay [7], in assay [8], in [18], in assay [9] and in [20] was “inactive” throughout. Besides, the Potency entry in [10], in assay [11], in [12], in assay [13], in assay [14] and in assay [15] was “inactive” each time. In addition, the Potency result in assay [16] and in assay [17] was “inactive” each time.
